Compound activity: PubChem BioAssay, National Center for Advancing Translational Sciences (NCATS)
G9a block = qHTS Assay for Inhibitors of Histone Lysine Methyltransferase G9a. G9a H3K9 monomethylation, AlphaScreen, 2 h. Potency, µM (series often up to 102 µM), hits mostly inhibitors. 8.8% of 350,000 active. AID 504332, 2011; also: nearly all actives have a fitted effect of over 75% in size
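Enzyme 20 nM + cpd, 15 min RT; add b-H3K9 pep 500 nM / SAM 20 uM; 2 h RT; anti-H3K9me1 Ab 0.5 ug/mL + SA donor / anti-rabbit acceptor beads 20 ug/mL each, 10 min; AlphaScreen read.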
BAZ2B inh = qHTS Assay for Inhibitors of BAZ2B. Bromodomain adjacent to zinc finger domain protein 2B (Homo sapiens), Q9UIF8. AlphaScreen BAZ2B-H3K14Ac peptide displacement. Potency, µM (highest dose often 114 µM), hits mostly inhibitors. 4.4% of 360,000 active. AID 504333, 2011; also: nearly all actives have a fitted effect of over 60% in size
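BAZ2B (50 nM) with biotin-H3(5-23)K14Ac peptide (50 nM) in PBS pH 7.4, 0.01% Tween-20, preformed 30 min, then compound 30 min at room temperature; top concentration 110uM. AlphaScreen streptavidin donor/nickel chelate acceptor beads (10 ug/mL final), 20 min dark, signal read.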
PI5P4K alpha inh = qHTS for Inhibitors of phosphatidylinositol 5-phosphate 4-kinase (PI5P4K); Phosphatidylinositol 5-phosphate 4-kinase type-2 alpha (Homo sapiens), P48426; PI5P4Kalpha enzyme, ADP-Glo luminescence, 60 min; hits give low values; max response, %; 1.2% of 330,000 active; AID 652105, 2013; active = max response of -50% or lower; inconclusive = between -30% and -50%; inactive = -30% or higher; also: value at the top dose of about 77 µM
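Controls without substrate or without enzyme flank wells where PI5P4Kalpha converts substrate using 5 microM ATP (final). Incubation lasts 60 minutes at room temperature; ADP formed is read by ADP-Glo luminescence.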
JMJD2A Tudor = qHTS Assay for Inhibitors of JMJD2A-Tudor Domain | AID 504339, 2011 | 4.4% of 390,000 active | Lysine-specific demethylase 4A (Homo sapiens), O75164 | AlphaScreen JMJD2A-Tudor / H3K4me3 peptide binding | Potency, µM (doses to about 114 µM), hits mostly inhibitors; also: nearly all actives have a fitted effect of over 50% in size
HP1b chromo inh = HTS for Inhibitors of HP1-beta Chromodomain Interactions with Methylated Histone Tails. Chromobox protein homolog 1 (Homo sapiens), P83916. AlphaScreen HP1-beta / biotin-H3K9me3 peptide binding. Potency, µM (series often up to 114 µM), actives largely listed as inhibitors. 0.56% of 390,000 active. AID 540317, 2011; also: nearly all actives have a fitted effect of over 70% in size
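AlphaScreen: HP1-beta (50 nM) preformed 30 min with biotin-H3(1-18)K9me3 peptide (50 nM) in PBS pH 7.4, 0.01% Tween-20. Compound added for 30 min at RT, then streptavidin donor/nickel chelate acceptor beads (10 ug/mL) for 30 min.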
PLK1 PBD inh = qHTS for Inhibitors of PLK1-PDB (polo-like kinase 1 - polo-box domain): Primary Screen. Serine/threonine-protein kinase PLK1 (Homo sapiens), P53350. Plk1 PBD binding of FITC phosphopeptide, fluorescence polarization. Potency, µM, most hits filed as inhibitors. 2.8% of 360,000 active. AID 720504, 2013; also: series mostly up to about 57 µM; nearly all actives have a fitted effect of over 65% in size
Of the large screens only hits and unclear results are named; the others gave an inactive call. A selection: hits, their analogues and other compounds. The true share with any hit is near 12%. Unless noted, calls follow the shape of the dose curve; as a rule, active = well fitted curve in the direction sought with a large enough effect; inconclusive = small, poorly fitted or top-dose-only effect, or another doubt; inactive = no such curve, though single readings can be large; an effect the other way counts as inactive or inconclusive.

O=C1CC(c2ccco2)CC(O)=C1C=Nc1ccc(Br)cc1 (stereo not drawn)	G9a block 14µM
Cc1cc2c(SCC(=O)Nc3cccc(O)c3)ncnc2s1	PI5P4K alpha inh -74, JMJD2A Tudor 50µM, PLK1 PBD inh inconclusive (no result: G9a block, BAZ2B inh)
COc1ccccc1N1CCN(C(=O)c2ccc3nc(-c4ccco4)c(-c4ccco4)nc3c2)CC1	G9a block 10µM, BAZ2B inh inconclusive, JMJD2A Tudor inconclusive
COc1ccccc1N1CCN(C/C(C)=C/c2ccccc2)CC1	BAZ2B inh 56.2µM (no result: PI5P4K alpha inh)
CC(C)(C)NC(=O)CSc1nnc(NC(=O)CCn2cnc3ccccc3c2=O)s1	JMJD2A Tudor 25µM
CC1(NC(=O)Nc2cccc(Br)c2)CCS(=O)(=O)C1 (stereo not drawn)	none (no result: G9a block, BAZ2B inh)
Clc1ccccc1/C=N/N1CCN(Cc2ccccc2)CC1	BAZ2B inh 45µM, JMJD2A Tudor 56µM
CC(=O)Nc1ccc(S(=O)(=O)N2CCN(C(=O)c3ncoc3-c3ccccc3C)CC2)cc1	none
CCOc1ccccc1/C=N/N1CCN(Cc2ccccc2)CC1	BAZ2B inh 50µM, JMJD2A Tudor 56µM, HP1b chromo inh inconclusive (no result: G9a block)
CCc1cc(-c2n[nH]c(CCC(=O)O)c2-c2nc3ccccc3n2C)c(O)cc1O	G9a block 7.1µM
COCCNC(=O)CN(C(=O)CCC(=O)Nc1cc(C)on1)c1cccc(C)c1C	G9a block inconclusive, JMJD2A Tudor 79µM, PLK1 PBD inh inconclusive
Cc1ccc(-c2ccc(=O)n(CCC(=O)NCCc3ccccc3)n2)cc1	none (no result: PI5P4K alpha inh, PLK1 PBD inh)
C#CCOCCOCCOCCNc1nc(N2CCN(C(=O)CCCCCCCCCCNC(=O)Cn3cc(CCCCCN)nn3)CC2)nc(N2CCN(C(=O)CCCCCCCCCCNC(=O)[C@@H](CCC(=O)O)n3cc(CCCCCN)nn3)CC2)n1	JMJD2A Tudor inconclusive
COCCn1c(=O)c(-c2ccc(Cl)cc2)nc2cnc(Oc3cccc(Cl)c3)nc21	none (no result: BAZ2B inh, PI5P4K alpha inh, JMJD2A Tudor, HP1b chromo inh, PLK1 PBD inh)
CCCCn1c(N)c(N(CC(C)C)C(=O)Cn2c(=O)cnc3ccccc32)c(=O)[nH]c1=O	G9a block 45µM
COc1ccc(S(=O)(=O)N(C)[C@H]2C[C@H]3c4cc(Oc5ccccc5C)ccc4CCN3C(=O)[C@H]2[C@H](C)O)cc1	none (no result: G9a block, BAZ2B inh, JMJD2A Tudor, HP1b chromo inh)
O=C1CC(=O)N(Cc2ccco2)C(=O)N1	G9a block inconclusive, BAZ2B inh 40µM, JMJD2A Tudor 4.5µM, PLK1 PBD inh 6.7µM (no result: PI5P4K alpha inh)
CSc1nc2nc3c(cc2c(=O)n1-c1ccccc1)COC(C)(C)C3	G9a block 50.1µM
C(=N\Nc1nn[nH]n1)/c1ccccc1	G9a block 35.5µM, BAZ2B inh inconclusive, JMJD2A Tudor 89.1µM (no result: PI5P4K alpha inh)
O=C(CN1C(=O)NC2(CCOc3ccccc32)C1=O)NCC(F)(F)F (stereo not drawn)	none
O=C(CC1C(=O)NCCN1CC1CCCCC1)NCc1cccc(F)c1F (stereo not drawn)	none
O=C(COC(=O)c1ccc(Br)o1)Nc1ncc(Cl)cc1Cl	G9a block inconclusive, BAZ2B inh 50µM, PI5P4K alpha inh inconclusive, JMJD2A Tudor inconclusive
CC1(C)CC(=O)C=C(c2cccc(O)c2)C1	none
COC(=O)/C(C#N)=C/c1c(N2CCN(c3ccccc3)CC2)nc2c(C)cccn2c1=O	G9a block inconclusive, JMJD2A Tudor inconclusive
OC1(c2cccc(C(F)(F)F)c2)CCN(Cc2nnnn2CCc2ccccc2)CC1	none
COc1ccccc1Cc1c(-c2ccc(F)cc2)nc2cc(C)c(Br)c(C)n12	none (no result: G9a block, BAZ2B inh, JMJD2A Tudor, HP1b chromo inh)
COc1cc(/C=N/N2C(=O)CSC2=S)cc(Br)c1O	G9a block 45µM, BAZ2B inh 40µM, PI5P4K alpha inh -75, JMJD2A Tudor 45µM, HP1b chromo inh inconclusive, PLK1 PBD inh inconclusive
CCN(CC)CCNCc1ccc(Br)cc1OCC(=O)NCc1ccccc1	G9a block 50µM
CN(C(=O)c1ccc(NC(=O)Cc2cccc(NC(=O)C3CCN(C(=O)C4CC4)CC3)c2)cc1)C1CC1	none (no result: G9a block, BAZ2B inh)
